GSH fluor = compound fluorescence on glutathione beads, profiling panel, artefact control, biophysical, 488/530 nm, flow cytometry; GSH beads flow cytometry, compound fluorescence 488/530 nm; active compounds read high; fluorescence (KMESF) at 10 µM; hit rate 0.25% among 190,000; AID 1776, 2009; in the data active = fluorescence above about 89;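 also: glutathione beads carrying GST-tagged Bcl family fusion proteins plus one bare bead set; values are compound well signal with DMSO vehicle wells as background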
EP2 mod = EP2 receptor modulators, cAMP readout, primary screen, cell-based, HTRF cAMP, PGE2 stimulation; Prostaglandin E2 receptor EP2 subtype (Homo sapiens), P43116; EP2-expressing cells, cAMP HTRF FRET, PGE2 co-stimulation; induction, % at 25 µM; hit rate 0.83% among 260,000;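 active = compounds whose cAMP rise, as percent of the full-agonist control response, exceeds 60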;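 also: rat C6 glioma line stably carrying human EP2 under a CMV promoter; the protocol text gives 20 µM as final concentration; 100% = response of wells given 1 µM PGE2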
Target sequence (P43116 whole entry, looked up): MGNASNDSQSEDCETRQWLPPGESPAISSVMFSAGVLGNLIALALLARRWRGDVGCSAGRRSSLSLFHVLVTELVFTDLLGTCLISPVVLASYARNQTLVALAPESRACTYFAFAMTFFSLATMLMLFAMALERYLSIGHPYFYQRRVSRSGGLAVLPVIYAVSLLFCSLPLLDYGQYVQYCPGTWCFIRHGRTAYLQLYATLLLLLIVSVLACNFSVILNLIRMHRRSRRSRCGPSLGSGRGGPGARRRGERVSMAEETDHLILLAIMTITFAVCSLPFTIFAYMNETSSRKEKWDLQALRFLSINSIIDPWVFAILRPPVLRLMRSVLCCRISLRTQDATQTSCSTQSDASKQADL
HMGR II inh = inhibitors of E. faecalis class II HMGR, primary screen, biochemical, Enterococcus faecalis. HMG-CoA reductase (Enterococcus faecalis, mvaE). purified E. faecalis HMGR, NADPH absorbance 340 nm kinetic. inhibition, % at 10 µM. hit rate 0.41% among 190,000;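 active = inhibition above a set limit, the median over all tested compounds plus 3 SD, cut at about 9.5% in these data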;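 also: enzyme runs in reverse so mevalonate oxidation gives rising NADPH absorbance; 0% = complete reaction with DMSO and 100% = background rate lacking mevalonate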
Avidin fluor = green autofluorescence of compounds with avidin beads – biophysical, 488/530 nm, flow cytometry, artefact control, profiling panel | compound fluorescence 488/530 nm; active compounds read high | fluorescence (KMESF) at 10 µM | hit rate 0.38% among 220,000 | AID 1775, 2009; in the data active = fluorescence above about 47
EP2 antag = human EP2 receptor antagonists, primary screen, TR-FRET cAMP, C6 glioma cells; hit rate 0.52% among 260,000; Prostaglandin E2 receptor EP2 subtype (Homo sapiens), P43116; inhibition, % at 25 µM; C6 glioma cells expressing human EP2; cells stimulated with saturating PGE2;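 active = percent inhibition above 40 after rounding to a whole number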;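 also: rat C6 glioma host cells with rolipram phosphodiesterase inhibitor present; the protocol text gives 20 µM as final concentration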
* marks the source's active call; other numbers are inactive results; ! = not active in a repeat. This is a sample that favours compounds with a hit; in the whole collection about 2.1% have one here.

`CCOc1ccccc1NC(=O)CSc1ncnc2sc3c(c12)CCC(C)C3` (stereo unspecified) gave EP2 mod 65* and EP2 antag 16.
For COc1ccc(CNc2ncnc3c2[nH]c2cc(OC)c(OC)cc23)cc1 the results were EP2 mod -36, Avidin fluor 6 and EP2 antag 54*.
For O=C(Nc1ccc(N2CCN(C(=O)c3ccco3)CC2)cc1)c1ccc(Cl)cc1 the results were EP2 mod 11 and EP2 antag 4.
For Cc1ccc(-c2nc(NC(=O)c3ccco3)sc2C)c(C)c1 the results were EP2 mod -15 and EP2 antag 19.
CCn1c(SCC(=O)N2CC(=O)Nc3ccccc32)nnc1-c1ccoc1C was read as GSH fluor 260*, EP2 mod 5, HMGR II inh 2 and Avidin fluor 7.
Screening CCCCC1C(C#N)=C(C)NC2=C1C(=O)CC(C)(C)C2 (stereo unspecified) returned GSH fluor 253*, EP2 mod -8, HMGR II inh -4, Avidin fluor 6 and EP2 antag 17.
For CCCCCCCCCCCC1=C(O)C(=O)C=C(O)C1=O the results were EP2 mod -15 and EP2 antag 65*!.
For O=C(Nc1ccc(Cl)c(C(F)(F)F)c1)C(=O)N1CCCCC1 the results were GSH fluor 10, EP2 mod -12, HMGR II inh -2, Avidin fluor 5 and EP2 antag 2.
For COc1ccc(S(=O)(=O)N2CCC(N3CCCCC3)CC2)cc1 the results were GSH fluor 16, EP2 mod -9, HMGR II inh -3, Avidin fluor 15 and EP2 antag 6.
For O=c1cc(-c2ccccc2)oc2ccc(O)cc12 the results were EP2 mod -6, Avidin fluor 2 and EP2 antag 9.
CN(C)S(=O)(=O)c1cccc(NC(=O)COC(=O)CCOc2ccccc2)c1 was read as GSH fluor 13, EP2 mod 12, HMGR II inh -1, Avidin fluor 88* and EP2 antag 6.
`CCOC(=O)c1c(NC(=O)C2C3C=CC(C3)C2C(=O)O)sc2c1CC(C)CC2` (stereo unspecified) gave GSH fluor 9, EP2 mod 13, HMGR II inh -6, Avidin fluor 15 and EP2 antag 13.
Screening COc1ccc(-c2cc3ccccc3oc2=O)cc1NC(=O)c1ccc([N+](=O)[O-])o1 returned GSH fluor 8, EP2 mod -26, HMGR II inh -1, Avidin fluor 18 and EP2 antag 11.
CCC(c1nnnn1C(C)(C)CC)N(Cc1ccc(C)cc1)Cc1cc2cc(C)cc(C)c2[nH]c1=O (stereo unspecified) was read as EP2 mod -19 and EP2 antag 10.
Cc1occc1-c1nnc(SCC(=O)N2CC(=O)Nc3ccccc32)n1CC(C)C was read as GSH fluor 10, EP2 mod 15, HMGR II inh -12 and EP2 antag 9.
O=C(O[C@@H]1Cc2c(O)cc(O)cc2O[C@@H]1c1cc(O)c(O)c(O)c1-c1c([C@H]2Oc3cc(O)cc(O)c3C[C@H]2O)cc(O)c(O)c1O)c1cc(O)c(O)c(O)c1 was read as EP2 mod 6 and EP2 antag 14.
Screening CCc1nc(NCCNC(=O)c2cc(OC)c(OC)c(OC)c2)c2c3c(sc2n1)CC(C)CC3 (stereo unspecified) returned EP2 mod 7 and EP2 antag 8.
For O=C(CC(=O)NN=C1CCCCCC1)NCc1cccnc1 the results were GSH fluor 11, EP2 mod 13, HMGR II inh 15*, Avidin fluor 21 and EP2 antag 1.
CCCc1ccc(Oc2cn[nH]c2-c2ccc(O)c(C)c2O)cc1 was read as GSH fluor 12, EP2 mod -17, HMGR II inh 1, Avidin fluor 9 and EP2 antag 53*.
O=C(C1CCN(S(=O)(=O)c2cccnc2)CC1)N1CCN(C2CCCC2)CC1 was read as GSH fluor 29, EP2 mod 24, HMGR II inh -3, Avidin fluor 71* and EP2 antag 13.
CCOc1ccc(NC(=S)N(CCN(C)C)Cc2cc3cc(C)ccc3[nH]c2=O)cc1 was read as EP2 mod -60 and EP2 antag 9.
For CN(C)CCCN1c2ccccc2Sc2cnccc21 the results were EP2 mod -16 and EP2 antag 45*.
CCn1c(CNc2ccc(F)cc2)nnc1SCCN1CCOCC1 was read as EP2 mod -29 and EP2 antag 14.
O=C1c2ccccc2-c2cc([N+](=O)[O-])c([N+](=O)[O-])cc21 was read as EP2 mod -35 and EP2 antag 64*.
Screening COc1ccccc1NC(=O)Cn1cnc2c(cnn2-c2ccccc2)c1=O returned GSH fluor 63, EP2 mod -32, HMGR II inh 12*, Avidin fluor 14 and EP2 antag 4.
Screening CC1Cc2nc(SCC(=O)NC3CCCCC3)n(C)c(=O)c2S1 (stereo unspecified) returned GSH fluor 23, EP2 mod 12, HMGR II inh 1, Avidin fluor 10 and EP2 antag 98*.
`Nc1ccc(N2C(=O)c3ccccc3C2=O)c(Cl)c1` gave EP2 mod -2 and EP2 antag 11.
Screening CC(NC(=O)c1ncoc1-c1ccccc1C(F)(F)F)c1ccncc1 (stereo unspecified) returned EP2 mod -23 and EP2 antag 10.
Screening COc1ccc(S(=O)(=O)N2CCC(C(=O)Nc3c(C)cc(C)cc3C)CC2)cc1OC returned EP2 mod -1 and EP2 antag 13.
Screening CCN1c2ncccc2C(=O)NC12CCN(Cc1c(F)cccc1F)CC2 returned EP2 mod -10 and EP2 antag 6.
For O=C1C(SCCO)=C(SCCO)C(=O)c2ccccc21 the results were EP2 mod -60 and EP2 antag 43*.
For Cc1ccc(S(=O)(=O)Oc2cc(S(=O)(=O)O)cc3cc(S(=O)(=O)O)cc(N)c23)cc1 the results were EP2 mod 32 and EP2 antag 61*.
Screening O=C(CSc1nnc(-c2c[nH]c3ccccc23)o1)N1CCCCC1 returned GSH fluor 24, EP2 mod 4, HMGR II inh -2, Avidin fluor 57* and EP2 antag 13.
Screening C=CCNC(=O)c1c(C(F)(F)F)nn(C)c1Cl returned GSH fluor 10, EP2 mod 5, HMGR II inh 9.6*, Avidin fluor 11 and EP2 antag 8.
Screening CC1(C)OC(=O)C(=Cc2ccc(-c3ccc(S(N)(=O)=O)cc3)o2)C(=O)O1 returned GSH fluor 65, EP2 mod -88, HMGR II inh -5, Avidin fluor 6 and EP2 antag 43*.

High-throughput results: PubChem BioAssay, several laboratories
